ELG1 DNA repair = ELG1-dependent DNA repair inhibition; HEK293T ELG1-luciferase reporter, luminescence, 16 h; DNA damage induced by 5-fluorouridine; Potency, µM (titrated, usually from 46.1 µM), most hits filed as inhibitors; hit rate 2.3% among 330,000; AID 504467; note: nearly all actives have a fitted effect of over 55% in size
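Overnight (16 hr) co-exposure of 2,000 cells/well to 5-fluorouridine and compound at 37 °C preceded detection. Luciferase was quantified via ONE-Glo luminescence; loss of signal denotes inhibition.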
KB-V1 cytotox = KB-V1 MDR subline cytotoxicity. hit rate 3.4% among 400,000. KB-V1 MDR cells viability, CellTiter-Glo, 72 h. Potency, µM (highest dose often 46.1 µM), hits mostly cytotoxic; note: nearly all actives have a fitted effect of over 60% in size
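Potencies derive from concentration-effect curves fitted to normalized luminescence (CellTiter-Glo) of KB-V1 cells treated for 72 h at 37 degrees C in phenol-red-free DMEM containing 10% FBS.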
MCF10A rerep = DNA re-replication induction in MCF 10a cells; hit rate 2.9% among 350,000; Potency, µM (doses to about 46.1 µM), hits mostly activators; AID 624296; MCF 10A DNA re-replication, Hoechst nuclear intensity, 48 h; note: nearly all actives have a fitted effect of over 50% in size
KB-3-1 cytotox = KB-3-1 parental cell cytotoxicity; KB-3-1 viability, CellTiter-Glo ATP luminescence, 72 h; Potency, µM (titrated, usually from 46.1 µM), most hits filed as cytotoxic; hit rate 1.4% among 400,000; note: nearly all actives have a fitted effect of over 60% in size
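Here the drug-naive KB-3-1 line serves as comparator for MDR sub-line selectivity; cells received compound titrations, 72 h at 37 °C, then CellTiter-Glo readout.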
SW480 rerep = inducers of DNA re-replication in SW480 colon cancer cells | hit rate 1.8% among 340,000 | Potency, µM (titrated, usually from 46.1 µM), actives largely listed as activators | SW480 DNA re-replication, Hoechst DNA content imaging, 48 h; note: nearly all actives have a fitted effect of over 55% in size
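SW480 cells exposed to compounds for 48 hr at 37 C, 5% CO2, then Hoechst-stained 40 min. Nuclear DNA content imaged by fluorescence scanning (405 nm excitation, 500-530 nm emission); re-replication scored as increased high-intensity nuclei.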
Numbers stand for hits; . = inactive; ? = inconclusive; / = no result given; ! = not active in a repeat; [ ] = remark or other dose. This is a sample that favours compounds with a hit; in the whole collection about 8.2% have one here. Calls come from the whole dose curve; as a rule, active = well fitted curve in the direction sought with a large enough effect; inconclusive = small, poorly fitted or top-dose-only effect, or another doubt; inactive = no such curve, though single readings can be large; an effect the other way counts as inactive or inconclusive.

SMILES	ELG1 DNA repair	KB-V1 cytotox	MCF10A rerep	KB-3-1 cytotox	SW480 rerep
O=C(Nc1ccc2nc(-c3ccccc3)[nH]c2c1)c1cccs1	?	.	.	.	.
CCOc1cc(CN2CCN(c3ccc(C(C)=O)cc3)CC2)ccc1OC	.	23µM	.	.	.
COc1ccc(N2CCN(C(CNC(=O)C(=O)NCCCN(C)C)c3cccnc3)CC2)cc1 (centres undefined)	/	.	/	.	/
O=C1OCCN1C(=O)[C@H]1[C@H](c2ccc(F)cc2)C(c2cccc(Cl)c2)=NN1c1ccc(Br)cc1	.	.	?	?	1.3µM
CC12CCC(C/C1=N\N=C1\NC(=O)/C(=C\c3cccc(Br)c3)S1)C2(C)C (centres undefined)	.	?	18µM	.	.
CCn1c(SCC(=O)Nc2cccc(NC(=O)c3cccs3)c2)nnc1-c1ccncc1	18.4µM	.	.	.	.
COC(=O)Cn1c(C)nc([N+](=O)[O-])c1Br	.	.	.	.	.
Cn1c(SCC(=O)N/N=C/c2cccnc2)nnc1-c1ccccc1	.	.	.	.	.
Cc1ccc(-n2ncc(C(=O)NCCN3CCC(Cc4ccccc4)CC3)c2C2CCN(C(=O)OC(C)(C)C)CC2)cc1	/	.	/	?	/
Cc1ccc(S(=O)(=O)NCc2ccc(C(=O)N3CCc4ccccc4C3)cc2)cc1	?	4.6µM	.	.	.
COc1cc(C(=O)ON=C2C3CC4CC(C3)CC2C4)cc(OC)c1OC	23µM	.	.	.	?
O=C(CN1CCN(S(=O)(=O)N2CCCCC2)CC1)Nc1cc(Cl)cc(Cl)c1	?	?	.	.	.
O=C(Cn1cccc1C(=O)c1ccccc1)NCc1ccc(F)cc1	.	.	.	.	.
COc1cccc(CN(C(=O)c2oc3ccccc3c2C)C2CCS(=O)(=O)C2)c1 (centres undefined)	/	.	/	.	/
Cn1c(=O)n(CCc2ccccc2)c(=O)c2c1nc1n2CCCN1CCc1ccccc1	23µM	23µM	21µM	.	?
Cc1ccc(/C=C2/NC(=O)N(Cc3ccccc3)C2=O)s1	?	.	.	.	.
CCN=C1S/C(=C\c2cn(CC(=O)NCc3ccco3)c3ccccc23)C(=O)N1CC	.	?	?	?	?
CC(=O)N(Cc1ccc(F)cc1)C1=C(NCc2ccccc2)C(=O)c2ccccc2C1=O	20.6µM	.	?	?	?
Cc1ccc2nc(/C(C#N)=C/c3cccc(Br)c3)[nH]c2c1	/	?	/	.	/
CCN1CCN(C2=C(NS(=O)(=O)c3ccc(NC(C)=O)cc3)C(=O)c3ccccc3C2=O)CC1	.	.	?	?	.
COc1ccccc1-c1ccc(/C=C2/C=C(CC(C)C)OC2=O)o1	.	.	?	.	.
COc1ccccc1OCCCc1c(C)n[nH]c1C	.	16µM	.	.	.
CCN(CC)c1ccc2c(C)c(CN3CCOCC3)c(=O)oc2c1	.	.	5.8µM	.	21µM
Cn1c(CCN2CCOCC2)nc2cc(NC(=O)COc3ccc([N+](=O)[O-])cc3)ccc21	.	.	.	.	.
Cc1ccc(SC2=C(Sc3ccc(C)cc3)C(=O)c3ccccc3C2=O)cc1	?	.	3.3µM	.	8.2µM
SMILES	ELG1 DNA repair	KB-V1 cytotox	MCF10A rerep	KB-3-1 cytotox	SW480 rerep
Cc1cc(C)cc(N(CC(=O)N2CCC(C)CC2)S(=O)(=O)c2ccccc2)c1	/	16µM	.	.	?
CCC(=O)N1N=C(c2cccc(NS(C)(=O)=O)c2)CC1c1cccs1 (centres undefined)	23.1µM	18.4µM	.	.	.
CC1CCCC(C)N1CC(O)COC1CCC(C(C)(C)C)CC1 (centres undefined)	?	.	?	.	?
COc1ccc(O)c(C(=O)CC(=O)c2ccc(F)cc2)c1	?	2.9µM	.	?	.
CCO[C@H]1OC(C(=O)NC2CC2)=C[C@@H](c2ccccc2)[C@@H]1CCCO	?	.	23µM	.	?
CCCCOc1ccc(NC2=NC3(CCCCC3)N=C(N)N2)cc1	.	.	?	14.6µM	.
O=C1OCCN1C(=O)[C@H]1[C@H](c2ccc([N+](=O)[O-])cc2)C(c2ccc(F)cc2)=NN1c1ccc(Br)cc1	?	.	.	.	.
O=[N+]([O-])c1ccccc1/C=C/c1ccnc2ccccc12	/	.	/	?	/
CC1CCCC(NC(=O)NC(=O)CCl)C1C (centres undefined)	20.6µM	.	?	.	?
Cc1cccc(NC(=O)c2ccc(C(=O)Nc3cccc(C)c3)nc2)c1	.	?	7.3µM	.	?
O=C(CCS(=O)(=O)c1cc(Br)cc2c1N(C(=O)C1CC1)CC2)NCc1ccc(Cl)cc1	/	.	/	.	/
C=CS(=O)(=O)c1c2cc(OC)ccc2nc2ccc(OC)cc12	/	21µM	?	?	21µM
CCOC(=O)CCc1c(C)c2ccc(OCC(=O)N(CC)CC)c(C)c2oc1=O	18.4µM	?	.	.	.
N#Cc1ccc(-c2cccs2)nc1SCc1cccnc1	.	?	0.41µM	?	0.73µM
COc1ccc(CCNC(=O)CSc2ccc(NC(C)=O)cc2)cc1OC	.	.	.	.	.
Fc1ccc(CSc2nnc3ccccn23)c(Cl)c1	?	?	.	.	?
O=C(Nc1ccc2ccccc2c1)Nc1nnc(-c2cccnc2)s1	/	.	/	?	/
CC1CCC(NC(=O)CN2C(=O)C3CC=CCC3C2=O)CC1 (centres undefined)	.	.	?	.	.
COc1ccc(N/C=C/C(=O)c2sc(-c3ccccc3)nc2C)cc1	.	18µM	?	?	?
C=CC[n+]1ccnc2ccccc21	/	.	/	.	/
CC(C)(C)c1ccc(C(=O)NCCC(=O)NCc2ccc(F)cc2)cc1	/	.	/	.	/
Cc1ccc(C(=O)CSC2=C(C#N)C(c3ccco3)C3=C(CC(C)(C)CC3=O)N2)cc1 (centres undefined)	?	.	?	?	?
FC(F)(F)COc1nc(OCC(F)(F)F)nc(N2CCN(c3ccccc3)CC2)n1	23.1µM	.	?	.	.
CCCCNC(=O)C1(C)CCN1C(=O)Cc1cccc2ccccc12 (centres undefined)	/	.	/	.	/
CC1C(=O)N2CCCc3cc(NS(=O)(=O)c4ccccc4)cc1c32 (centres undefined)	.	.	.	.	.
SMILES	ELG1 DNA repair	KB-V1 cytotox	MCF10A rerep	KB-3-1 cytotox	SW480 rerep
CCOc1ccccc1C(=O)N1c2ccccc2Sc2ccccc21	?	.	?	?	.
CCOc1ccc(Br)cc1C(=O)N/N=C/c1ccccn1	11.6µM	.	.	.	?
COc1ccc(C2CC(C(F)(F)F)n3nc(C(=O)NCc4c(C)nn(C)c4C)c(Cl)c3N2)cc1 (centres undefined)	?	6.5µM	.	?	.
Cn1c(Sc2ccc(C(F)(F)F)cc2[N+](=O)[O-])nnc1-c1ccccc1	.	20.6µM	.	.	.
Cc1ccc2c3c(cccc13)-c1ccccc1C2=O	?	?	.	.	.
O=C(CN1CCSC1=O)Nc1ccc(N2CCOCC2)cc1	?	.	.	.	.
CC(=O)C1=CCC(c2ccc(Cl)cc2)N(S(=O)(=O)c2ccccc2C)C1 (centres undefined)	/	?	/	.	/
Cc1ccc(Cn2ccsc2=NC(=O)COC(=O)C(C)C)cc1	.	.	.	16.4µM	.

Compound activity from PubChem.
